The panel holds about 83,000 compounds, 20% with a hit somewhere; the sample as a whole holds those more often.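 Treatment: one concentration, 48 hours, 96-well format. Scoring: percent growth, with anything below 10 considered active.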 Values without a mark were called inactive. Calls of active or inactive are those of the source.

Common to all, as to experiment: NCI-60 one-dose screen, 48 h (100 = growth as untreated, 0 = no growth, -100 = all killed)
Common to all, as to settings: 10 µM

The test system of assay [1] is SK-MEL-2 melanoma.
Assay [2] concerns EKVX NSCLC.
Assay [3] has as its system SN12C renal.
The subject of assay [4] is UO-31 renal.
For assay [5], the system named is TK-10 renal.
Assay [6] concerns ACHN renal.
Assay [7] concerns CAKI-1 renal.
Assay [8] has as its system A498 renal.
The subject of assay [9] is MOLT-4 leukemia.
For assay [10], the system named is CCRF-CEM leukemia.

Consider `COc1ccc(/C=C(\c2cc(OC)c(OC)c(OC)c2)c2nnc(-c3cccs3)o2)cc1`, for which the growth in assay [1] is 81.9%; in [2], 78.6%; in [3], 84.6%; in assay [4], 89.3%; in assay [5], 75.5%; in assay [6] it was 75.3%. In addition, the results for the growth in [7], in assay [8] and in assay [9] were 66.3%, 71.4% and 87.6%, respectively.
Consider `O=C(/C=C/c1nnc2n(Cc3ccccc3)c(=O)c3c4c(sc3n12)CCCC4)c1ccccc1`, for which the growth is 107% in assay [1]; 92.4% in [2]; 96.7% in [3]; 80% in assay [4]; 136% in assay [5]; 125% in assay [6]. Moreover, the growth in assay [7] was 44.6%; in assay [8], 112%; in assay [9], -3.6% (active).
With `COc1ccccc1Cn1cc2c(c1-c1ccccc1)CCc1cnoc1-2`, the growth is 49.2% in assay [1]; 46.3% in [2]; 50.2% in assay [3]; 34.1% in [4]; 81.4% in assay [5]; 49.3% in assay [6]. Moreover, the growth in [7] was 4.31% (active); in assay [8], 43.2%; in [9] it was 38.8%.
Take `Cc1ccc(NS(=O)(=O)c2ccccc2)c(NS(=O)(=O)c2ccccc2)c1`: the growth in [1] was 98.6%; in [2] it was 93.8%; in assay [3], 90.4%; in assay [4], 69.4%; in assay [5], 112%; in assay [7], 93.2%. For the same compound, the figures for the growth in assay [8], in assay [10] and in [9] were 115%, 96% and 105%, respectively.
For `Oc1[nH]c2ccccc2c1/C=c1/cc2c(c(-c3ccc(C(F)(F)F)cc3)n1)=Nc1ccccc1-2`, the growth was 55.3% in assay [1]; 52.1% in assay [2]; 79.1% in [3]; 56.1% in [4]; 56.9% in assay [5]; 32% in assay [6]. Further, the growth in assay [7] was 48.4%; in [8], 62.6%; in assay [9], 29.6%.
As for `CC(C)(C)c1ccc(OCCCCCCN2CCNCC2)cc1`, the growth is 82% in [1]; 69.9% in assay [2]; 72.8% in assay [4]; 90.8% in [5]; 70.6% in assay [6]; 75.9% in assay [7]. The results for the growth in assay [8], in [10] and in [9] were 86.1%, 12% and 31.3%, respectively.
On to `O=C1CC[C@@H](C(=O)N[C@H]2CSSC[C@@H](C(=O)N/C=C/c3ccc(O)cc3)NC(=O)[C@H](Cc3ccccc3)NC(=O)[C@@H]3CCCN3C(=O)[C@@H]3CCCN3C2=O)N1`, for which the growth in [1] is 93.5%; in [2], 95%; in assay [4], 101%; in assay [5], 94.8%; in [6], 100%; in assay [7] it was 96.5%. Besides, the growth in [8] is 108%; in [10], 68%; in [9], 88.9%.
In the case of `CCCCCCN=C(N)CCCCCCCCCCC(N)=NCCCCCC`, the growth in assay [1] was 38.3%; in assay [2], 34.6%; in assay [4] it was 78.6%; in [5], 55.6%; in assay [6], 48.5%; in [7], 55.9%. In addition, the growth was 37% in assay [8], 29.5% in assay [10] and 38.2% in [9].
Turning to `CC1(C)CC(=O)c2c(nc3ccc(Cl)cc3c2-c2ccccc2)C1`, the growth in [1] is 81.2%; in assay [2] it was 95.9%; in assay [4] it was 66%; in assay [5], 118%; in assay [6], 93.9%; in [7] it was 85.5%. Besides, the growth was 115% in assay [8], 49.5% in assay [10] and 68.2% in assay [9].
Turning to `CNC(=S)Sc1ccc([N+](=O)[O-])cc1[N+](=O)[O-]`, the growth in assay [1] is 90.7%; in assay [2], 72.1%; in assay [4], 60.2%; in assay [5], 84.3%; in assay [6], 37.3%; in assay [7], 27%. Besides, the values for the growth in assay [8], in assay [10] and in [9] were 80.6%, 12.7% and 43.7%, respectively.
As to `COc1ccc(-c2csc(-c3cc(Cl)cc(Cl)c3Cl)n2)cc1`, the growth in [1] is 96.3%; in assay [2], 80.5%; in [3], 91.3%; in assay [5] it was 118%; in assay [6] it was 89.7%; in assay [7], 85.9%. The results for the growth in assay [8], in [10] and in assay [9] were 52.1%, 97.4% and 89%, respectively.
Take `CCC(OC(=O)CC(C)C)c1ccccc1` (stereo unspecified): the growth was 100% in [1]; 99.4% in assay [2]; 95.1% in assay [4]; 91.1% in assay [5]; 104% in assay [6]; 97.9% in [7]. For the same compound, the growth in [8] is 102%; in assay [10], 104%; in [9], 98.1%.
Consider `O=C1CC(c2cccc(-c3cccnc3)c2)=Nc2ccc(Br)cc2N1`, for which the growth in assay [1] was 49.5%; in assay [2], 36.9%; in assay [4], 41.9%; in assay [5], -9.34% (active); in assay [6] it was 27.5%; in assay [7], 49.9%. The growth in assay [8] is -4.26% (active); in assay [10] it was 50.8%; in [9], 27.1%.
For `COc1ccc2oc(=O)cc(C3c4ccc([nH]4)C(c4cc(=O)oc5ccc(OC)cc45)c4ccc([nH]4)C(c4cc(=O)oc5ccc(OC)cc45)c4ccc([nH]4)C(c4cc(=O)oc5ccc(OC)cc45)c4ccc3[nH]4)c2c1` (stereo unspecified), the growth was 1.72% (active) in assay [1]; 27.8% in assay [2]; -44.9% (active) in [4]; -32.1% (active) in assay [5]; 1.03% (active) in assay [6]; -22.1% (active) in assay [7]. For the same compound, the growth is -17.4% (active) in assay [8], 0.0782% (active) in [10] and -8.61% (active) in assay [9].

(Values after PubChem BioAssay (NCI).)
